Assay results published in PubChem BioAssay (Tox21).
Values without a mark were called inactive. Results filed as inconclusive are left out. Entries that show only a call come without a potency. Activity calls are given as the source filed them. Unless noted, the call rests on the fitted dose curve; in most records, active means well fitted curve in the direction sought with a large enough effect in the repeat runs; inconclusive means weak or mixed curves; inactive means no such curve, though single readings can be large; an effect the other way counts as inactive or inconclusive.

How the values were obtained:
[1] = qHTS assay for small molecule agonists of the p53 signaling pathway (AID 651631; calls by dose curve; further: nearly all actives have a fitted effect of over 15% in size; further: potency means the concentration at half of the fitted maximal effect)
How it was run: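 HCT-116 cells carrying a beta-lactamase reporter under p53 response elements were dosed with compound for 16 h at 37 °C. LiveBLAzer B/G FRET substrate was then added for 2 h at room temperature, and fluorescence intensity was read to detect pathway agonism.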

[2] = qHTS assay for small molecules that induce genotoxicity in human embryonic kidney cells expressing luciferase-tagged ATAD5 (AID 651632); further: nearly all actives have a fitted effect of over 15% in size; further: potency means the concentration at half of the fitted maximal effect
How it was run: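 Concentration-response screen for ATAD5 upregulation in HEK293T luciferase reporter cells; 16 hr treatment at 37C, then luminescence after 30 min with Amplite at room temperature.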

[3] = qHTS assay for small molecule agonists of the p53 signaling pathway - cell viability (AID 651633; calls by dose curve;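 further: p53RE-bla HCT reporter cells with a stable beta-lactamase p53 reporter; series mostly up to about 83 µM; nearly all actives have a fitted effect of over 30% in size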)
How it was run: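 p53RE-bla cells, seeded at 4,000 per well and rested 5 h at 37 C/5% CO2, received compounds in DMSO for 16 h at 37 C. CellTiter-Glo was then added, and luminescence was read after 30 min at room temperature to gauge cytotoxicity.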

[4] = qHTS assay for small molecules that induce genotoxicity in human embryonic kidney cells expressing luciferase-tagged ATAD5 - cell viability (AID 651634; calls by dose curve; further: nearly all actives have a fitted effect of over 25% in size)
How it was run: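 15.5 hr compound or vehicle exposure of HEK293T cells expressing luciferase-tagged ATAD5 at 37C; live-cell protease activity is read by fluorescence after 30 min of CellTiter-Fluor.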

[5] = qHTS assay for small molecule disruptors of the mitochondrial membrane potential - cell viability (AID 720634; calls by dose curve;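 further: human HepG2 liver cancer cells; series mostly up to about 83 µM; nearly all actives have a fitted effect of over 20% in size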)
How it was run: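 In this qHTS format, HepG2 cells plated overnight were pinned with compound, incubated 1 hr, and assayed for ATP luminescence with CellTiter-Glo after m-MPI dye addition.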

[6] = qHTS assay for small molecule disruptors of the mitochondrial membrane potential (AID 720635)
How it was run: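 HepG2 cells (2,000/well) attached overnight at 37C, then took compound for 1 hr at 37C, 5% CO2. Mito-MPS dye was added for 30 min; fluorescence was read at 490/535 nm (monomers) and 540/590 nm (aggregates).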

[7] = qHTS assay to test for compound auto fluorescence at 590 nm (red) in HepG2 cells (AID 720674)
How it was run: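 Compound auto-fluorescence is scored relative to Rose Bengal sodium, measured at 540/590 nm in live HepG2 cultures after 1 hr compound contact (37 C, 5% CO2).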

[8] = qHTS assay to test for compound auto fluorescence at 460 nm (blue) in HEK293 cells (AID 720678)
How it was run: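 After cell attachment (4-5 hr, 37C), compounds were pinned onto HEK293 monolayers in 10% dialyzed FBS medium. The blue channel (405/460 nm) was read following overnight culture. Equivalency was calculated against triamterene.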

[9] = qHTS assay to test for compound auto fluorescence at 590 nm (red) in HEK293 cells (AID 720679)
How it was run: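 Plates of HEK293 cells (10% dialyzed FBS) are treated with 23 nL compound or DMSO vehicle after a 4-5 hr attachment period, incubated overnight at 37C, and read for red fluorescence at 540/590nm.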

[10] = qHTS assay to test for compound auto fluorescence at 535 nm (green) in HepG2 cells (AID 720675)

SMILES	Potency [1]	Potency [2]	outcome [3]	outcome [4]	outcome [5]	Potency [6]	outcome [7]	outcome [8]	outcome [9]	fluorescence, relative to Rose Bengal [7]	fluorescence, % of triamterene [8]	fluorescence, % of fluorescent control [9]	outcome [10]
CCCC(=O)CC	inactive	inactive	inactive	inactive	inactive	inactive	inactive	inactive	inactive				
O=C(O)CCC(=O)Nc1ccc(S(=O)(=O)Nc2nccs2)cc1	inactive	inactive	inactive	inactive	inactive	inactive				-0.131% [at 18.6 µM]	0.029% [at 18.6 µM]	-0.0693% [at 18.6 µM]	
COc1ccc2cc(CCC(C)=O)ccc2c1	inactive	4.52 µM (active)	inactive	inactive	inactive	inactive				-0.0879% [at 18.6 µM]	0.0581% [at 18.6 µM]	0.875% [at 18.6 µM]	
CCCCOCCCC	inactive	inactive	inactive	inactive	inactive		inactive	inactive	inactive				inactive
CC(CN1CC(=O)NC(=O)C1)N1CC(=O)NC(=O)C1 (configuration not stated)	11.9 µM (active)	inactive	inactive	inactive	inactive	inactive	inactive	inactive	inactive				
CCCCS	inactive	inactive	inactive	inactive	inactive	inactive	inactive	inactive	inactive				
CCCC(=O)OC	inactive	inactive	inactive	inactive	inactive	inactive	inactive	inactive	inactive				
CC(C)(C)OC(=O)c1ccccc1C(=O)O	inactive	inactive	inactive	inactive	inactive	inactive	inactive	inactive	inactive				inactive
C[C@@H]1NC(=O)[C@@H](N)CNC(=O)[C@H](C2CCNC(N)=N2)NC(=O)/C(=C/NC(N)=O)NC(=O)[C@H](CNC(=O)C[C@@H](N)CCCN)NC1=O (some centres not stated)	inactive	inactive	inactive	inactive	inactive	inactive	inactive	inactive	inactive				inactive
Cc1nc2ccc(Cl)cc2[nH]1	inactive	inactive	inactive	inactive	inactive	inactive	inactive	inactive	inactive				inactive
CCCC(C)C(O)CC (configuration not stated)	inactive	inactive	inactive	inactive	inactive	inactive	inactive	inactive	inactive				
CC(C)CC(O)Cc1ccccc1 (configuration not stated)	inactive	inactive	inactive	inactive	inactive	inactive	inactive	inactive	inactive				inactive
Cc1ccc(N)nc1	inactive	inactive	inactive	inactive	inactive	inactive	inactive	inactive	inactive				inactive
CN1CCN(C(=O)C2CCCCC2)CC1	inactive	inactive	inactive	inactive	inactive	inactive	inactive	inactive	inactive				
CCCCN=C(N)N=C(N)N	inactive	inactive	inactive	inactive	inactive	inactive	inactive	inactive	inactive				inactive
CCCc1ccc(O)c(OC)c1	inactive	inactive	inactive	inactive	inactive	inactive	inactive	inactive	inactive				
COc1cc(C(=O)NC2CCCNC2)cc(OC)c1OC (configuration not stated)	inactive	inactive	inactive	inactive	inactive	inactive	inactive	inactive	inactive				inactive
COC(=O)/C=C(\C)CCC=C(C)C	inactive	inactive	inactive	inactive	inactive	inactive	inactive	inactive	inactive				
CC(=O)Oc1ccc(C(C)=O)cc1	inactive	inactive	inactive	inactive	inactive		inactive	inactive	inactive				inactive
N[C@H]1C(O)O[C@H](CO)[C@@H](O)[C@@H]1O (some centres not stated)	inactive	inactive	inactive	inactive	inactive	inactive	inactive	inactive	inactive				inactive
C/C=C/C(=O)CCCC	inactive	inactive	inactive	inactive	inactive	inactive	inactive	inactive	inactive				inactive
O=Cc1ccc(C(=O)O)cc1	inactive	inactive	inactive	inactive	inactive	inactive	inactive	inactive	inactive				inactive
C=CCN1CCc2nc(N)sc2CC1	inactive	inactive	inactive	inactive	inactive	inactive	inactive	inactive	inactive				inactive
COCCCOc1cc(C[C@@H](C[C@H](N)[C@@H](O)C[C@H](C(=O)NCC(C)(C)C(N)=O)C(C)C)C(C)C)ccc1OC	inactive	inactive	inactive	inactive	inactive	inactive	inactive		inactive				inactive
